Columns and labels:
Test in all cases: PBM binding z-score (relative to random genomic background probes); higher = stronger binding; sequences stand for … in GC…GCGATTGACAGCGTAGAATGAAGG
[1] = system: PPARg:RXRa DBDmut IVT, anti-RXR (DBD mutation: RXRa K156A/R161A, NR concentration 270 nM, RXRa partner concentration 90 nM)
How it was run: (§1)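 For binding z-scores, the reference was random background probes on custom Agilent 4×180K protein-binding microarrays. These arrays were incubated 1 h with ligand-free nuclear receptor dimers in PBS pH 7.4, 2% milk, 0.02% Triton X-100, 1 mM DTT, 0.2 mg/mL BSA and 0.4 mg/ml salmon testes DNA. Fluorescence was scanned after antibody detection of each partner (one per run) and regression-normalized.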

[2] = system: PPARg:RXRa IVT, anti-PPARg (NR concentration 270 nM, RXRa partner concentration 90 nM)
How it was run: as §1

[3] = system: PPARg DBDmut:RXRa IVT, anti-PPARg (DBD mutation: PPARg1 K132A/R137A, NR concentration 270 nM, RXRa partner concentration 90 nM)
How it was run: as §1

[4] = system: PPARg DBDmut IVT, anti-PPARg (DBD mutation: PPARg1 K132A/R137A, NR concentration 270 nM)
How it was run: as §1

[5] = system: PPARg homodimer (NR concentration 180 nM)
How it was run: as §1

[6] = system: PXR:RXRa (NR concentration 270 nM, RXRa partner concentration 90 nM)
How it was run: as §1

[7] = system: PXR homodimer (NR concentration 270 nM)
How it was run: as §1

[8] = system: RARa:RXR (NR concentration 270 nM, RXRa partner concentration 90 nM)
How it was run: as §1

[9] = system: RARa homodimer (NR concentration 270 nM)
How it was run: as §1

[10] = system: RARb:RXRa (NR concentration 270 nM, RXRa partner concentration 90 nM)
How it was run: as §1

[11] = system: RARb homodimer (NR concentration 270 nM)
How it was run: as §1

[12] = system: RARg:RXRa (NR concentration 270 nM, RXRa partner concentration 90 nM)
How it was run: as §1

[13] = system: RARg homodimer (NR concentration 270 nM)
How it was run: as §1

[14] = system: RXRa DBDmut IVT, anti-RXR (DBD mutation: RXRa K156A/R161A, NR concentration 90 nM)
How it was run: as §1

[15] = system: RXRa homodimer (NR concentration 180 nM)
How it was run: as §1

[16] = system: THRa:RXRa (NR concentration 90 nM, RXRa partner concentration 90 nM)
How it was run: as §1

[17] = system: THRa homodimer (NR concentration 90 nM)
How it was run: as §1

[18] = system: VDR homodimer (NR concentration 270 nM)
How it was run: as §1

What does the source list for ATATGTAGGATACATCCGGGTCATTCAGGCTATG?
PBM binding z-score [1]: 3.21; PBM binding z-score [2]: 3.86; PBM binding z-score [3]: 1.63; PBM binding z-score [4]: 1.37; PBM binding z-score [5]: 1.25; PBM binding z-score [6]: 2.39; PBM binding z-score [7]: 1.38; PBM binding z-score [8]: 2.42; PBM binding z-score [9]: 0.161; PBM binding z-score [10]: 1.2; PBM binding z-score [11]: 2.18; PBM binding z-score [12]: 1.58; PBM binding z-score [13]: 1.43; PBM binding z-score [14]: 0.223; PBM binding z-score [15]: 1.95; PBM binding z-score [16]: 2.99; PBM binding z-score [17]: 1.95; PBM binding z-score [18]: 2.23

For ACTGGTTGGTCAGCTGAGGTCACACACAATTCGG, which PBM binding z-score [1] is on record?
The PBM binding z-score was 0.671.

And the PBM binding z-score [2]?
The PBM binding z-score was 2.22.

And the PBM binding z-score [3]?
The PBM binding z-score was 1.22.

What about the PBM binding z-score [4] of the same sequence?
The PBM binding z-score was 0.402.

And the PBM binding z-score [5]?
The PBM binding z-score was 3.12.

And the PBM binding z-score [6]?
Its PBM binding z-score is 5.37.

What about the PBM binding z-score [7] of the same sequence?
Its PBM binding z-score is 2.47.

What about the PBM binding z-score [8] of the same sequence?
Its PBM binding z-score is 4.61.

What about the PBM binding z-score [9] of the same sequence?
Its PBM binding z-score is 1.92.

And the PBM binding z-score [10]?
The PBM binding z-score was 3.73.

And the PBM binding z-score [11]?
The PBM binding z-score was 4.63.

And the PBM binding z-score [12]?
The PBM binding z-score was 4.08.

And the PBM binding z-score [13]?
The PBM binding z-score was 4.57.

What about the PBM binding z-score [14] of the same sequence?
Its PBM binding z-score is 1.23.

What about the PBM binding z-score [15] of the same sequence?
Its PBM binding z-score is 4.2.

What about the PBM binding z-score [16] of the same sequence?
Its PBM binding z-score is 5.13.

What about the PBM binding z-score [17] of the same sequence?
Its PBM binding z-score is 5.73.

What about the PBM binding z-score [18] of the same sequence?
Its PBM binding z-score is 4.2.

Which results are given for TCGAGTAGGTTACCAATGGTGCATTCAGCTTTCT?
PBM binding z-score [1]: 3.28; PBM binding z-score [2]: 2.62; PBM binding z-score [3]: -0.362; PBM binding z-score [4]: -0.313; PBM binding z-score [5]: -0.186; PBM binding z-score [6]: -0.18; PBM binding z-score [7]: -0.657; PBM binding z-score [8]: 0.145; PBM binding z-score [9]: -1.04; PBM binding z-score [10]: 0.684; PBM binding z-score [11]: -0.0825; PBM binding z-score [12]: 0.138; PBM binding z-score [13]: 0.0849; PBM binding z-score [14]: 0.244; PBM binding z-score [15]: 0.365; PBM binding z-score [16]: -0.118; PBM binding z-score [17]: -0.617; PBM binding z-score [18]: -0.499

With ATATGTAGGTTACGGGTCATTCAGGTTGGTTCGC as the sequence, how does the PBM binding z-score [1] read?
Its PBM binding z-score is 7.79.

What about the PBM binding z-score [2] of the same sequence?
The PBM binding z-score was 7.99.

And the PBM binding z-score [3]?
Its PBM binding z-score is 5.13.

What about the PBM binding z-score [4] of the same sequence?
Its PBM binding z-score is 4.88.

What about the PBM binding z-score [5] of the same sequence?
Its PBM binding z-score is 3.88.

What about the PBM binding z-score [6] of the same sequence?
Its PBM binding z-score is 4.78.

And the PBM binding z-score [7]?
Its PBM binding z-score is 1.67.

And the PBM binding z-score [8]?
The PBM binding z-score was 4.07.

And the PBM binding z-score [9]?
The PBM binding z-score was 1.28.

And the PBM binding z-score [10]?
The PBM binding z-score was 2.92.

And the PBM binding z-score [11]?
The PBM binding z-score was 3.24.

And the PBM binding z-score [12]?
Its PBM binding z-score is 3.35.

And the PBM binding z-score [13]?
The PBM binding z-score was 2.58.

What about the PBM binding z-score [14] of the same sequence?
Its PBM binding z-score is 1.69.

And the PBM binding z-score [15]?
Its PBM binding z-score is 4.31.

What about the PBM binding z-score [16] of the same sequence?
The PBM binding z-score was 3.15.

What about the PBM binding z-score [17] of the same sequence?
The PBM binding z-score was 1.49.

What about the PBM binding z-score [18] of the same sequence?
The PBM binding z-score was 3.37.

CCTACTGAGCCATTCAGAGGTCATTGATCATATG was tested. Which PBM binding z-score [1] did it give?
Its PBM binding z-score is 0.787.

What about the PBM binding z-score [2] of the same sequence?
The PBM binding z-score was 1.12.

And the PBM binding z-score [3]?
The PBM binding z-score was 0.0537.

And the PBM binding z-score [4]?
Its PBM binding z-score is 0.233.

And the PBM binding z-score [5]?
Its PBM binding z-score is 3.19.

What about the PBM binding z-score [6] of the same sequence?
Its PBM binding z-score is 4.96.

And the PBM binding z-score [7]?
The PBM binding z-score was 3.63.

What about the PBM binding z-score [8] of the same sequence?
Its PBM binding z-score is 4.44.

And the PBM binding z-score [9]?
The PBM binding z-score was 1.71.

What about the PBM binding z-score [10] of the same sequence?
The PBM binding z-score was 2.87.

And the PBM binding z-score [11]?
Its PBM binding z-score is 4.08.

And the PBM binding z-score [12]?
The PBM binding z-score was 3.93.

What about the PBM binding z-score [13] of the same sequence?
Its PBM binding z-score is 2.95.

And the PBM binding z-score [14]?
Its PBM binding z-score is 1.66.

And the PBM binding z-score [15]?
The PBM binding z-score was 4.41.

What about the PBM binding z-score [16] of the same sequence?
The PBM binding z-score was 3.21.

What about the PBM binding z-score [17] of the same sequence?
The PBM binding z-score was 1.58.

And the PBM binding z-score [18]?
The PBM binding z-score was 3.71.

With CCTACTGGGCCATTCAGAGGCCATTGATCATATG as the sequence, how does the PBM binding z-score [1] read?
Its PBM binding z-score is 4.1.

And the PBM binding z-score [2]?
Its PBM binding z-score is 3.43.

And the PBM binding z-score [3]?
Its PBM binding z-score is -0.542.

What about the PBM binding z-score [4] of the same sequence?
Its PBM binding z-score is -0.403.

What about the PBM binding z-score [5] of the same sequence?
Its PBM binding z-score is 0.212.

And the PBM binding z-score [6]?
Its PBM binding z-score is -0.174.

And the PBM binding z-score [7]?
Its PBM binding z-score is -0.0574.

And the PBM binding z-score [8]?
Its PBM binding z-score is -0.153.

And the PBM binding z-score [9]?
Its PBM binding z-score is -0.498.

And the PBM binding z-score [10]?
The PBM binding z-score was 0.712.

And the PBM binding z-score [11]?
The PBM binding z-score was 0.918.

And the PBM binding z-score [12]?
The PBM binding z-score was 0.62.

And the PBM binding z-score [13]?
Its PBM binding z-score is 0.424.

What about the PBM binding z-score [14] of the same sequence?
The PBM binding z-score was -0.152.

And the PBM binding z-score [15]?
The PBM binding z-score was -0.147.

And the PBM binding z-score [16]?
The PBM binding z-score was 0.255.

And the PBM binding z-score [17]?
Its PBM binding z-score is -0.212.

What about the PBM binding z-score [18] of the same sequence?
Its PBM binding z-score is -0.0106.

Which results are given for TCATATAGGTAATACAGCTGAAAGTCGGCATCTA?
PBM binding z-score [1]: 4.01; PBM binding z-score [2]: 1.94; PBM binding z-score [3]: 0.896; PBM binding z-score [4]: 1.18; PBM binding z-score [5]: 1.1; PBM binding z-score [6]: 0.684; PBM binding z-score [7]: -0.0774; PBM binding z-score [8]: 0.947; PBM binding z-score [9]: 0.987; PBM binding z-score [10]: 0.188; PBM binding z-score [11]: -0.493; PBM binding z-score [12]: 0.294; PBM binding z-score [13]: 0.383; PBM binding z-score [14]: 1.69; PBM binding z-score [15]: 0.684; PBM binding z-score [16]: -0.0502; PBM binding z-score [17]: -0.127; PBM binding z-score [18]: -0.525

For ACAGACAGGTGATGAAGGTAGCTCAGGCTATCAT, which PBM binding z-score [1] is on record?
The PBM binding z-score was 0.00476.

What about the PBM binding z-score [2] of the same sequence?
Its PBM binding z-score is -0.161.

And the PBM binding z-score [3]?
The PBM binding z-score was -0.42.

What about the PBM binding z-score [4] of the same sequence?
Its PBM binding z-score is -0.376.

And the PBM binding z-score [5]?
The PBM binding z-score was -1.11.

And the PBM binding z-score [6]?
The PBM binding z-score was -0.38.

What about the PBM binding z-score [7] of the same sequence?
The PBM binding z-score was 0.0281.

What about the PBM binding z-score [8] of the same sequence?
Its PBM binding z-score is -0.246.

What about the PBM binding z-score [9] of the same sequence?
The PBM binding z-score was 0.11.

What about the PBM binding z-score [10] of the same sequence?
Its PBM binding z-score is 0.0595.

And the PBM binding z-score [11]?
The PBM binding z-score was -0.243.

What about the PBM binding z-score [12] of the same sequence?
Its PBM binding z-score is -0.0777.

What about the PBM binding z-score [13] of the same sequence?
The PBM binding z-score was 0.295.

And the PBM binding z-score [14]?
Its PBM binding z-score is -0.263.

What about the PBM binding z-score [15] of the same sequence?
Its PBM binding z-score is 0.147.

What about the PBM binding z-score [16] of the same sequence?
Its PBM binding z-score is 0.294.

What about the PBM binding z-score [17] of the same sequence?
The PBM binding z-score was -0.392.

What about the PBM binding z-score [18] of the same sequence?
The PBM binding z-score was -0.696.

Reference: the supplement of paper PMC6555819
